# Measurements taken from the supplement of paper PMC4466140.
# B1: unnamed (peptide)
# chain: NSVPIMPTLPPRPYI
# B2: unnamed (peptide)
# chain: AIPPPVPNRPGGTTN
# B3: unnamed (peptide)
# chain: SRQAIPPPVPNRPGG
# Molecular target: CaNbp2
# Assay: SPOT peptide array binding signal intensity (averaged, normalized) (arbitrary units (background-subtracted, floor 0; scale differs between SH3 domains)); higher = stronger binding of the SH3 domain to the peptide
# Outline: (§1)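 Binding signal is given in arbitrary units that differ between domains and is the normalized, background-subtracted spot intensity averaged across replicates. Each GST-SH3 fusion from one of four yeast species was made in E. coli BL21(DE3), purified on glutathione Sepharose and incubated at 10 μg/ml overnight at 4°C on cellulose-bound synthetic 15-mer peptides in which cysteines were replaced by serines. Detection used anti-GST antibody, an HRP anti-mouse secondary and luminol, followed by imaging and Genespotter quantification.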
row,Binder,SPOT peptide array binding signal intensity
1,B1,400
2,B2,1
3,B3,50.5

# Molecular target: CaRvs167
# Assay: as above
# Outline: as §1
row,Binder,SPOT peptide array binding signal intensity
1,B1,423
2,B2,1180
3,B3,1340

# Molecular target: CaRvs167-3
# Assay: as above
# Outline: as §1
row,Binder,SPOT peptide array binding signal intensity
1,B1,≤ 0
2,B2,1.25
3,B3,≤ 0

# Molecular target: CaSho1
# Assay: as above
# Outline: as §1
row,Binder,SPOT peptide array binding signal intensity
1,B1,260
2,B2,7
3,B3,8

# Molecular target: CaSla1-D1-D2
# Assay: as above
# Outline: as §1
row,Binder,SPOT peptide array binding signal intensity
1,B1,52
2,B2,≤ 0
3,B3,201

# Molecular target: CaSla1-D3
# Assay: as above
# Outline: as §1
row,Binder,SPOT peptide array binding signal intensity
1,B1,46
2,B2,≤ 0
3,B3,0.75

# Molecular target: ScAbp1
# Assay: as above
# Outline: as §1
row,Binder,SPOT peptide array binding signal intensity
1,B1,≤ 0
2,B2,≤ 0
3,B3,16

# Molecular target: ScBbc1
# Assay: as above
# Outline: as §1
row,Binder,SPOT peptide array binding signal intensity
1,B1,128
2,B2,515
3,B3,802

# Molecular target: ScBem1-D1
# Assay: as above
# Outline: as §1
row,Binder,SPOT peptide array binding signal intensity
1,B1,≤ 0
2,B2,≤ 0
3,B3,≤ 0

# Molecular target: ScBzz1-D1
# Assay: as above
# Outline: as §1
row,Binder,SPOT peptide array binding signal intensity
1,B1,3
2,B2,5
3,B3,23

# Molecular target: ScBzz1-D2
# Assay: as above
# Outline: as §1
row,Binder,SPOT peptide array binding signal intensity
1,B1,1
2,B2,1.5
3,B3,6

# Molecular target: ScCyk3
# Assay: as above
# Outline: as §1
row,Binder,SPOT peptide array binding signal intensity
1,B1,≤ 0
2,B2,≤ 0
3,B3,1

# Molecular target: ScFus1
# Assay: as above
# Outline: as §1
row,Binder,SPOT peptide array binding signal intensity
1,B1,40.5
2,B2,≤ 0
3,B3,≤ 0

# Molecular target: ScHof1
# Assay: as above
# Outline: as §1
row,Binder,SPOT peptide array binding signal intensity
1,B1,252
2,B2,3
3,B3,10

# Molecular target: ScHse1
# Assay: as above
# Outline: as §1
row,Binder,SPOT peptide array binding signal intensity
1,B1,26.5
2,B2,8
3,B3,≤ 0

# Molecular target: ScLsb1
# Assay: as above
# Outline: as §1
row,Binder,SPOT peptide array binding signal intensity
1,B1,380
2,B2,1120
3,B3,1620

# Molecular target: ScLsb2
# Assay: as above
# Outline: as §1
row,Binder,SPOT peptide array binding signal intensity
1,B1,128
2,B2,302
3,B3,1320

# Molecular target: ScLsb3
# Assay: as above
# Outline: as §1
row,Binder,SPOT peptide array binding signal intensity
1,B1,3460
2,B2,1950
3,B3,3290

# Molecular target: ScLsb4
# Assay: as above
# Outline: as §1
row,Binder,SPOT peptide array binding signal intensity
1,B1,2610
2,B2,857
3,B3,2540

# Molecular target: ScMyo3
# Assay: as above
# Outline: as §1
row,Binder,SPOT peptide array binding signal intensity
1,B1,668
2,B2,26
3,B3,371

# Molecular target: ScMyo5
# Assay: as above
# Outline: as §1
row,Binder,SPOT peptide array binding signal intensity
1,B1,107
2,B2,1.75
3,B3,220

# Molecular target: ScNbp2
# Assay: as above
# Outline: as §1
row,Binder,SPOT peptide array binding signal intensity
1,B1,210
2,B2,15
3,B3,304

# Molecular target: ScPex13
# Assay: as above
# Outline: as §1
row,Binder,SPOT peptide array binding signal intensity
1,B1,1530
2,B2,858
3,B3,1830

# Molecular target: ScRvs167
# Assay: as above
# Outline: as §1
row,Binder,SPOT peptide array binding signal intensity
1,B1,834
2,B2,1860
3,B3,1980

# Molecular target: ScSho1
# Assay: as above
# Outline: as §1
row,Binder,SPOT peptide array binding signal intensity
1,B1,154
2,B2,≤ 0
3,B3,32

# Molecular target: ScSla1-D1-D2
# Assay: as above
# Outline: as §1
row,Binder,SPOT peptide array binding signal intensity
1,B1,2
2,B2,13.5
3,B3,695

# Molecular target: ScSla1-D3
# Assay: as above
# Outline: as §1
row,Binder,SPOT peptide array binding signal intensity
1,B1,72
2,B2,≤ 0
3,B3,9.5

# Molecular target: SpAbp1-D1
# Assay: as above
# Outline: as §1
row,Binder,SPOT peptide array binding signal intensity
1,B1,≤ 0
2,B2,≤ 0
3,B3,17

# Molecular target: SpBbc1
# Assay: as above
# Outline: as §1
row,Binder,SPOT peptide array binding signal intensity
1,B1,50
2,B2,358
3,B3,723

# Molecular target: SpBzz1-D1
# Assay: as above
# Outline: as §1
row,Binder,SPOT peptide array binding signal intensity
1,B1,78
2,B2,146
3,B3,760

# Molecular target: SpBzz1-D2
# Assay: as above
# Outline: as §1
row,Binder,SPOT peptide array binding signal intensity
1,B1,0.5
2,B2,0.5
3,B3,59.5

# Molecular target: SpCyk3
# Assay: as above
# Outline: as §1
row,Binder,SPOT peptide array binding signal intensity
1,B1,6
2,B2,1
3,B3,3

# Molecular target: SpHof1
# Assay: as above
# Outline: as §1
row,Binder,SPOT peptide array binding signal intensity
1,B1,6.5
2,B2,≤ 0
3,B3,≤ 0

# Molecular target: SpHof1-2
# Assay: as above
# Outline: as §1
row,Binder,SPOT peptide array binding signal intensity
1,B1,34.5
2,B2,≤ 0
3,B3,≤ 0

# Molecular target: SpHof1-3
# Assay: as above
# Outline: as §1
row,Binder,SPOT peptide array binding signal intensity
1,B1,18.8
2,B2,16
3,B3,126

# Molecular target: SpHse1
# Assay: as above
# Outline: as §1
row,Binder,SPOT peptide array binding signal intensity
1,B1,214
2,B2,8.5
3,B3,≤ 0

# Molecular target: SpLsb1
# Assay: as above
# Outline: as §1
row,Binder,SPOT peptide array binding signal intensity
1,B1,523
2,B2,959
3,B3,1260

# Molecular target: SpLsb4
# Assay: as above
# Outline: as §1
row,Binder,SPOT peptide array binding signal intensity
1,B1,4060
2,B2,2930
3,B3,4790

# Molecular target: SpMyo1
# Assay: as above
# Outline: as §1
row,Binder,SPOT peptide array binding signal intensity
1,B1,378
2,B2,9.5
3,B3,120

# Molecular target: SpNbp2
# Assay: as above
# Outline: as §1
row,Binder,SPOT peptide array binding signal intensity
1,B1,76.5
2,B2,6.5
3,B3,≤ 0

# Molecular target: SpPex13
# Assay: as above
# Outline: as §1
row,Binder,SPOT peptide array binding signal intensity
1,B1,25
2,B2,≤ 0
3,B3,≤ 0

# Molecular target: SpRvs167
# Assay: as above
# Outline: as §1
row,Binder,SPOT peptide array binding signal intensity
1,B1,1070
2,B2,2560
3,B3,2220

# Molecular target: SpSla1-D1-D2
# Assay: as above
# Outline: as §1
row,Binder,SPOT peptide array binding signal intensity
1,B1,≤ 0
2,B2,≤ 0
3,B3,5

# Molecular target: SpSla1-D3
# Assay: as above
# Outline: as §1
row,Binder,SPOT peptide array binding signal intensity
1,B1,21.5
2,B2,≤ 0
3,B3,≤ 0

# Molecular target: AgAbp1
# Assay: as above
# Outline: as §1
row,Binder,SPOT peptide array binding signal intensity
1,B2,≤ 0
2,B3,≤ 0

# Molecular target: AgBbc1
# Assay: as above
# Outline: as §1
row,Binder,SPOT peptide array binding signal intensity
1,B2,1380
2,B3,1960

# Molecular target: AgBem1-D1
# Assay: as above
# Outline: as §1
row,Binder,SPOT peptide array binding signal intensity
1,B2,≤ 0
2,B3,0.5

# Molecular target: AgBzz1-D1
# Assay: as above
# Outline: as §1
row,Binder,SPOT peptide array binding signal intensity
1,B2,61
2,B3,280

# Molecular target: AgBzz1-D2
# Assay: as above
# Outline: as §1
row,Binder,SPOT peptide array binding signal intensity
1,B2,≤ 0
2,B3,15

# Molecular target: AgCyk3
# Assay: as above
# Outline: as §1
row,Binder,SPOT peptide array binding signal intensity
1,B2,≤ 0
2,B3,≤ 0

# Molecular target: AgFus1
# Assay: as above
# Outline: as §1
row,Binder,SPOT peptide array binding signal intensity
1,B2,≤ 0
2,B3,≤ 0

# Molecular target: AgHof1
# Assay: as above
# Outline: as §1
row,Binder,SPOT peptide array binding signal intensity
1,B2,≤ 0
2,B3,39.2

# Molecular target: AgHse1
# Assay: as above
# Outline: as §1
row,Binder,SPOT peptide array binding signal intensity
1,B2,13
2,B3,40

# Molecular target: AgLsb1
# Assay: as above
# Outline: as §1
row,Binder,SPOT peptide array binding signal intensity
1,B2,373
2,B3,1770

# Molecular target: AgLsb4
# Assay: as above
# Outline: as §1
row,Binder,SPOT peptide array binding signal intensity
1,B2,1024
2,B3,1590

# Molecular target: AgMyo5
# Assay: as above
# Outline: as §1
row,Binder,SPOT peptide array binding signal intensity
1,B2,3.5
2,B3,74.5

# Molecular target: AgNbp2
# Assay: as above
# Outline: as §1
row,Binder,SPOT peptide array binding signal intensity
1,B2,≤ 0
2,B3,106

# Molecular target: AgRvs167
# Assay: as above
# Outline: as §1
row,Binder,SPOT peptide array binding signal intensity
1,B2,269
2,B3,362

# Molecular target: AgSho1
# Assay: as above
# Outline: as §1
row,Binder,SPOT peptide array binding signal intensity
1,B2,≤ 0
2,B3,≤ 0

# Molecular target: AgSla1-D1-D2
# Assay: as above
# Outline: as §1
row,Binder,SPOT peptide array binding signal intensity
1,B2,≤ 0
2,B3,≤ 0

# Molecular target: AgSla1-D3
# Assay: as above
# Outline: as §1
row,Binder,SPOT peptide array binding signal intensity
1,B2,≤ 0
2,B3,3.5

# Molecular target: CaAbp1-D1
# Assay: as above
# Outline: as §1
row,Binder,SPOT peptide array binding signal intensity
1,B2,≤ 0
2,B3,156

# Molecular target: CaAbp1-D2
# Assay: as above
# Outline: as §1
row,Binder,SPOT peptide array binding signal intensity
1,B2,≤ 0
2,B3,8.5

# Molecular target: CaBbc1
# Assay: as above
# Outline: as §1
row,Binder,SPOT peptide array binding signal intensity
1,B2,2040
2,B3,3020

# Molecular target: CaBem1-D1
# Assay: as above
# Outline: as §1
row,Binder,SPOT peptide array binding signal intensity
1,B2,0.5
2,B3,30

# Molecular target: CaBzz1-D1
# Assay: as above
# Outline: as §1
row,Binder,SPOT peptide array binding signal intensity
1,B2,570
2,B3,2510

# Molecular target: CaBzz1-D2
# Assay: as above
# Outline: as §1
row,Binder,SPOT peptide array binding signal intensity
1,B2,79
2,B3,346

# Molecular target: CaCyk3
# Assay: as above
# Outline: as §1
row,Binder,SPOT peptide array binding signal intensity
1,B2,192
2,B3,359

# Molecular target: CaFus1
# Assay: as above
# Outline: as §1
row,Binder,SPOT peptide array binding signal intensity
1,B2,≤ 0
2,B3,23

# Molecular target: CaHof1
# Assay: as above
# Outline: as §1
row,Binder,SPOT peptide array binding signal intensity
1,B2,0.5
2,B3,1

# Molecular target: CaHse1
# Assay: as above
# Outline: as §1
row,Binder,SPOT peptide array binding signal intensity
1,B2,1.75
2,B3,101

# Molecular target: CaLsb1
# Assay: as above
# Outline: as §1
row,Binder,SPOT peptide array binding signal intensity
1,B2,1
2,B3,3.75

# Molecular target: CaLsb4
# Assay: as above
# Outline: as §1
row,Binder,SPOT peptide array binding signal intensity
1,B2,2490
2,B3,2960

# Molecular target: CaMyo5
# Assay: as above
# Outline: as §1
row,Binder,SPOT peptide array binding signal intensity
1,B2,≤ 0
2,B3,2
